Shiga inhibitor: A qHTS for Small Molecule Inhibitors of Shiga Toxin | AID 2315, 2010 | Vero cells, Shiga toxin protein synthesis inhibition reporter | inhibition, % at 38.7 µM | hit rate 9.2% among 290,000; in the data active means inhibition mostly above about 28%, no sharp cut-off; inactive means mostly below about 43%
Sm TGR inh: qHTS Assay for the Inhibitors of Schistosoma Mansoni Peroxiredoxins; AID 485364, 2010; Potency, µM (series often up to 114 µM), usual class: inhibitors; purified TGR, DTNB reduction, TNB absorbance 405 nm; hit rate 3% among 360,000; Schistosoma mansoni thioredoxin glutathione reductase (TGR), Q962Y6; active means well fitted inhibition curve with a large enough effect; inconclusive means small, poorly fitted or top-dose-only effect; inactive means no such curve, though single readings can be large or run the other way; further: nearly all actives have a fitted effect of over 60% in size
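TGR 20 nM + NADPH 100 uM (dispensed conc.), cpd preinc 15 min RT; start with NADPH (500 uM addition) then DTNB (15 mM addition). Kinetic TNB absorbance, 405 nm filter. Four-parameter Hill fit across titration.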
Cycloheximide cs: Cycloheximide Counterscreen for Small Molecule Inhibitors of Shiga Toxin. cell reporter, cycloheximide protein synthesis inhibition counterscreen. max response, %. hit rate 12% among 300,000. AID 2314, 2010; in the data active means max response mostly above about 13%, no sharp cut-off; inactive means mostly below about 14%; further: read at 38.3 µM for the half of the compounds with a filed dose
FMDV antiviral: High Throughput Screening for Foot and Mouth Disease Virus Antivirals. FMDV antiviral cell-based qHTS. Potency, µM (top dose mostly 57.9 µM), actives largely listed as inhibitors. hit rate 1.2% among 410,000. AID 1159524, 2015; calls by dose curve; tested in HEK293T cells; further: read-out not given here; nearly all actives have a fitted effect of over 45% in size
Numbers stand for hits; i = inactive; ? = inconclusive; nt = no result shown. Most compounds without a hit are left out; they make up all but 12% or so of the library.

SMILES	Shiga inhibitor	Sm TGR inh	Cycloheximide cs	FMDV antiviral
S=C(NCCc1ccccc1)N1CCCC1	nt	nt	nt	i
Nc1c(C(=O)c2ccccc2)oc2ccc(Br)cc12	83	i	28	i
OC(CCN1CCCCC1)(c1ccccc1)C1CCCCC1 (stereo not given)	i	i	i	i
c1ccc2cc(-c3csnn3)ccc2c1	108	i	32	i
COc1cccc(-c2nnc(SCC(=O)N(C(C)C)C(C)C)o2)c1	55.8	?	i	i
Cc1ccc(C(=O)Nc2nnc(SCc3cc(=O)c4c(C)ccc(C)c4[nH]3)s2)cc1	nt	i	nt	i
COc1cccc(CN2CCCC(c3nc(-c4ccncc4)ncc3-c3ccccc3)C2)c1O (stereo not given)	nt	nt	nt	i
C=Cn1c(C(=O)O)ccc1-c1ccc(CC)cc1	i	i	42	i
CCN(CC)C(=O)/C=C/c1ccccc1	nt	i	nt	i
O=C(NCc1ccco1)c1ccc(-c2ccc(Cl)cc2)o1	78	i	37	i
Cc1c(C(=O)Nc2ccc(Nc3ccccc3)cc2)cccc1[N+](=O)[O-]	i	i	i	?
COc1ccc(C(=O)/C=C/NCc2ccc(C)cc2)cc1	nt	nt	nt	i
N=c1c2c3c(sc2nc2n1CCCCC2)CCCCC3	73	i	32	i
COC(=O)c1cccc(NC(=O)NC(=O)c2ccccc2Cl)c1	i	i	i	i
COc1ccc(NC(=O)c2cc(-c3ccco3)nc3ccccc23)cc1S(=O)(=O)N1CCOCC1	i	7.9µM	i	i
CCOc1ccc(-c2csc(NNC3=NCCCCC3)n2)cc1	i	i	16.4	i
Cn1nnnc1SCC(=O)Nc1ccc2c(c1)OCCO2	80.9	i	32.8	i
CCOC(=O)C1=C(C)N(c2ccccc2)C(=O)/C1=C\c1ccc(O)c(OC)c1	i	3.16µM	i	?
Cc1cccc(OCc2nnc(SCCC(=O)O)n2-c2ccccc2)c1	nt	79µM	i	i
Cc1occc1-c1nnc(SCC(=O)N2CCCCC2C)o1 (stereo not given)	nt	i	nt	i
COc1cc(O)ccc1-c1nc2cc(C)ccn2c1Nc1ccccc1C	nt	i	nt	?
COc1ccccc1Cc1nc2ccccc2nc1SCC(=O)N1CCN(c2ccccc2)CC1	nt	i	nt	i
O=C(NCC(=O)N1CCOCC1)c1ccccc1	55.0	i	14.5	i
Cc1ccc(NC(=O)NCCCc2ccccc2)cc1	83.1	i	35.3	i
COc1nsnc1NS(=O)(=O)c1ccc(NC(=S)NC(=O)c2ccncc2)cc1	i	32µM	i	i
SMILES	Shiga inhibitor	Sm TGR inh	Cycloheximide cs	FMDV antiviral
COc1ccc2[nH]cc(/C=C/C(=O)c3ccccc3)c2c1	131	i	105	i
Cc1cccc(C(=O)Oc2ccc3ccc(O)cc3c2)c1	nt	i	25	i
COc1ccc(C2c3cc(OC)c(OC)cc3CC(=O)N2c2cccc(C#N)c2)cc1 (stereo not given)	nt	i	nt	i
O=C(N=C1c2ccccc2CN1c1ccc(F)cc1)c1ccc(Cl)nc1	i	i	24.1	i
C/C(CC(=O)Nc1ccc2ccccc2c1)=N\NC(=O)c1ccc(O)c(O)c1	86	i	38	i
O=C(N/N=C/c1cccc(Oc2ccccc2)c1)c1cccc(O)c1	58	i	35	i
COc1ccc(Oc2nc(C)cc(C)c2C#N)cc1	i	i	i	nt
CCN(CC)C(NC(=O)c1ccccc1)C(=O)c1ccccc1 (stereo not given)	i	79.4µM	54.6	i
CCOC(=O)c1c(S(=O)(=O)N2CCC(C(=O)Nc3ccc(C)cc3C)CC2)c(C)n(C)c1C	nt	i	nt	i
COc1ccc(NC2CCN(C3CC(=O)N(c4ccc(F)c(Cl)c4)C3=O)CC2)cc1 (stereo not given)	i	11.2µM	i	i
COc1c2c(cc3c1C(CC(O)C(C)C)N(C)CC3)OCO2 (stereo not given)	nt	nt	nt	i
O=C(NCCCc1ccccc1)c1cccs1	55	i	34	i
N/C(=N\OC(=O)C1CCCCC1)c1cccc([N+](=O)[O-])c1	106	i	66	i
Cc1ccc(Cn2ccnc2SCC(=O)Nc2nnc(C)s2)cc1	nt	i	nt	i
Cc1cc(NC(=O)CSc2nc(-c3cccs3)cc(C(F)(F)F)n2)no1	i	i	i	nt
Cc1ccc2nc(N3C(=O)C(O)=C(C(=O)c4ccco4)C3c3ccc(O)cc3)sc2c1 (stereo not given)	i	i	16	nt
COC(=O)c1ccccc1NC(=O)c1ccc2c(c1)CCN2S(C)(=O)=O	nt	i	nt	i
CN(c1ccccc1)S(=O)(=O)c1cccc(NC(=O)CSc2nncs2)c1	i	i	i	10µM
C/C(=N/NC(=O)c1ccccn1)c1ccco1	i	i	i	nt
COc1ccc(NC(=O)c2ccc3c(c2)OCO3)cc1[N+](=O)[O-]	60	nt	31	i
Cc1ccc(NC(=O)N/C=C/c2ccc(Cl)cc2)cc1	i	i	i	i
Cc1cccc(C(=O)N(Cc2ccccc2F)C2CCS(=O)(=O)C2)c1 (stereo not given)	nt	i	nt	i
COC(=O)N/N=C/c1ccc(OC(=O)/C=C/c2ccco2)cc1	i	?	i	i
COC(C(=O)Nc1ccnn1C1CCN(C(=O)c2ccc(C=O)cc2)CC1)c1ccccc1 (stereo not given)	i	i	i	i
O=Cc1sc(Nc2ccccc2)nc1Cl	i	i	18	i
SMILES	Shiga inhibitor	Sm TGR inh	Cycloheximide cs	FMDV antiviral
O=C(O)C1=C[C@H](c2ccc(F)cc2)C[C@H](OCc2ccc(CO)cc2)O1	i	35.5µM	i	i
CCCOc1ccccc1C1Oc2nc(SC)nnc2-c2ccccc2N1C(C)=O (stereo not given)	nt	i	nt	i
CCOc1cccc(CN2CCC(n3cc(C(=O)N4CCCCC4)nn3)CC2)c1O	nt	nt	nt	i
O=S(=O)(c1ccccc1)c1nnn2c1nc(NCc1ccccc1)c1cc(Cl)ccc12	nt	i	nt	i
COc1ccc(N(CC(=O)Nc2cccc(C)c2C)S(=O)(=O)c2c(C)n[nH]c2C)cc1	i	i	i	i
CCn1c(SCC(=O)N2CCCc3ccccc32)nnc1-c1c[nH]c2ccccc12	i	i	i	?
Cc1ccc(C(=O)COC(=O)c2ccc(-c3cnc4ccccc4n3)cc2)cc1C	i	i	14	i
O=C(NCc1cccnc1)C1CCCN(S(=O)(=O)c2ccc(Cl)cc2)C1 (stereo not given)	i	i	36	i
COCCCNC(=O)Cn1nc(N2CCN(c3ccccc3)CC2)ccc1=O	nt	i	nt	i
CN(C)c1ccc(/C=N/NC(=O)c2ccccc2)cc1	53.4	nt	33.3	i
O=C(Nc1nc2c(F)c(F)c(F)cc2s1)c1ccco1	103	i	29	i

Screening results deposited in PubChem BioAssay by National Center for Advancing Translational Sciences (NCATS).
